Source: PubChem
Most compounds without a hit are left out; they make up all but 7.2% or so of the library.
AHR activator = activates the human aryl hydrocarbon receptor; AID 2796; AHR-responsive luciferase reporter cells, luminescence; hit rate 2.5% among 320,000; activation, % at 5 µM; P35869; in the data active means activation above about 47%;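 further: 0% = vehicle wells and 100% = reference agonist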
Efflux pump mplx = antifungal efflux pump inhibition, Nile Red retention; S. cerevisiae Candida pump triplex; inhibition, % at 10 µM; hit rate 0.44% among 330,000;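 active means plate passing quality check with inhibition over a set limit, or well fluorescence over plate mean plus 4 SD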;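 further: Nile Red retained in pooled yeast measured as flow cytometry median fluorescence; 0% = buffer negative control and 100% = Enniatin B positive control; higher means more Nile Red kept so more efflux inhibition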
ALR inh = human ALR oxidase inhibition via reduced H2O2. P55789. inhibition, % (test concentration not listed). purified ALR, DTT oxidation, H2O2 HRP-luminol luminescence. AID 485317. hit rate 3.8% among 290,000;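 active means mean replicate inhibition above about 79%, with every replicate also reaching it, limit read from the data; inconclusive means only one of the two criteria met; inactive means mean below limit and not every replicate reaching it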
SUMO Mot1 rescue = blocks SUMOylation pathway, rescuing yeast Mot1-301 growth. S. cerevisiae Mot1-301 growth rescue, ATP luminescence, 38.5C; percent above DMSO median, 100 means doubled. growth rescue, % at 18.8 µM. hit rate 1% among 320,000. AID 2716;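 active means every valid replicate shows activation above 250% relative to neutral control wells; inactive means the rest, any valid replicate at or below 250%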;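 further: OY570 slx delta 5 strain wells were the positive control but not used for scaling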
VLA-4 inh = inhibition in a human VLA-4 binding assay; P13612; VLA-4 expressing cells, ligand binding flow cytometry; inhibition, % (about 7 µM as worked out from the volumes in the protocol); hit rate 0.2% among 330,000; in the data active means inhibition above about 50%
Target sequence (P13612 whole entry, looked up): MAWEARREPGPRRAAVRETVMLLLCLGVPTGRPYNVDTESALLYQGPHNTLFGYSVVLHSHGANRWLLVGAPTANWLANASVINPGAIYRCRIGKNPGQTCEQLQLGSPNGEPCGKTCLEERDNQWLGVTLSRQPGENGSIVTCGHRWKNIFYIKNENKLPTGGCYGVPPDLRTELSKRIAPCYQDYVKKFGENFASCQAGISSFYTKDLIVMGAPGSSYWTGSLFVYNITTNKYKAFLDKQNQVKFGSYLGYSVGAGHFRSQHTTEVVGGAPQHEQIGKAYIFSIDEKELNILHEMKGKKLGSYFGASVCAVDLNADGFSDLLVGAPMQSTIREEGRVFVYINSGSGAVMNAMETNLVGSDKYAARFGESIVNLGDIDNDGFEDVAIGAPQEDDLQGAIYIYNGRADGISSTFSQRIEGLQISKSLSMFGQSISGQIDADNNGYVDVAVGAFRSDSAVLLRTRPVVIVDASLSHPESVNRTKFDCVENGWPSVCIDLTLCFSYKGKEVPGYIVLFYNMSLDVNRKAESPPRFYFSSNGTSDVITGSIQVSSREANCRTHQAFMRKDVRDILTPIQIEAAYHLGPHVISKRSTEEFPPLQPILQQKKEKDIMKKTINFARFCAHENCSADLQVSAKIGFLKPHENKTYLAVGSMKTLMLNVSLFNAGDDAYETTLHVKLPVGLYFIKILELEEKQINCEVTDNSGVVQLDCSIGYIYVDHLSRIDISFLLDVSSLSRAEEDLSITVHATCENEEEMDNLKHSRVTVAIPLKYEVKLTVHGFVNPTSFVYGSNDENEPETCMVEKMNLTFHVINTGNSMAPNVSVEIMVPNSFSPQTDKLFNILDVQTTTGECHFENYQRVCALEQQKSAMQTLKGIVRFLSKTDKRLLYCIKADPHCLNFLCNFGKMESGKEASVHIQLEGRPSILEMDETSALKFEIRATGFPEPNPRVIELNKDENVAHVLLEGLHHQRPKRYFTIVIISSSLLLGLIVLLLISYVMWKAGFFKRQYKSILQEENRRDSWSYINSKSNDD
A1 inh = inhibitors of the anti-apoptotic protein A1, read as caspase activation; MEF A1-2A-BIM cells, Caspase-Glo 3/7 luminescence, 3 h; percent of clofoctol response, vehicle zero; caspase activation, % (test concentration not listed); hit rate 0.066% among 330,000; AID 2462;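 active means over half of replicate activation scores above 10%, or exactly half above 10 with the replicate mean above 10; inconclusive means replicate mean below 10 yet half the replicates above 10; inactive means over half of replicates below 10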
Yeast cmpd fluor = counter-screen for efflux pump inhibitors: compound fluorescence | shares compounds with Efflux pump mplx | S. cerevisiae AD/pABC3, flow cytometry | fluorescence ratio to DMSO, % at 10 µM | hit rate 4% among 1,700 | AID 588517;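 active means fluorescence ratio to DMSO above its plate's cutoff, the plate mean ratio plus 5 SD, cut at about 210% in these data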;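 further: unstained yeast with no Nile Red so the signal is compound autofluorescence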
CaMdr1 efflux inh = inhibitors of Candida albicans Mdr1 efflux pump; S. cerevisiae AD/CaMDR1, Nile Red efflux, flow cytometry; hit rate 1% among 1,700; inhibition, % at 10 µM; shares compounds with Efflux pump mplx; in the data active means inhibition above about 26%;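 further: 0% = DMSO vehicle and 100% = reference inhibitor; higher means more Nile Red retained so more efflux inhibition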
Cdr2 pump inh = inhibitors of Candida albicans Cdr2 efflux pump | shares compounds with Efflux pump mplx | Nile Red retention ratio vs DMSO, % at 10 µM | S. cerevisiae AD/CaCDR2, Nile Red retention, flow cytometry | hit rate 4% among 1,700; in the data active means Nile Red retention ratio vs DMSO above about 190%;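 further: higher ratio means more blocking of Cdr2 efflux of the dye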
CaCdr1 efflux inh = Candida Cdr1 efflux pump inhibition | hit rate 1% among 1,700 | inhibition, % at 10 µM | AID 588522 | S. cerevisiae AD/CaCDR1, Nile Red efflux, flow cytometry | shares compounds with Efflux pump mplx;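 active means inhibition above the screen-wide mean plus twice its standard deviation, cut at about 32% in these data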
Active calls of the source: *; i = inactive; ? = inconclusive; nt = no result given; + = active, no number.

SMILES	AHR activator	Efflux pump mplx	ALR inh	SUMO Mot1 rescue	VLA-4 inh	A1 inh	Yeast cmpd fluor	CaMdr1 efflux inh	Cdr2 pump inh	CaCdr1 efflux inh
CC(=O)c1c(COC(=O)c2ccccc2)nc2ccccc2[n+]1[O-]	10	1.8*	-2	574	-4	0	95	0	105	0
O=C1Nc2ccccc2/C1=C/c1cnc(-c2ccccc2)[nH]1	73*	0.8*	35	125	-61	-2	111	0	435*	1
Cc1csc(CNc2ncnc3ccc(-c4cccnc4)cc23)c1	29	0	3	-7	5	-1	nt	nt	nt	nt
COc1ccccc1Nc1nc(-c2sc(NC(=O)c3ccc([N+](=O)[O-])cc3)nc2C)cs1	19	0	0	356	12	0	nt	nt	nt	nt
CN(C)S(=O)(=O)c1ccc(C(=O)OC2CCOC2=O)cc1 (centres undefined)	5	1.5*	-1	-25	14	0	107	0	108	0
N#Cc1nc(COc2ccc(Cl)cc2Cl)oc1N1CCOCC1	-2	0.8*	-12	-26	16	0	109	0	108	0
O=C(Oc1ccc(/C=N/NC(=O)c2ccccn2)cc1)c1ccc(Br)cc1	-2	7.2*	nt	-6	-11	-6	101	0	102	0
O=C(c1cc(Cl)ccc1O)N1CCN(S(=O)(=O)c2cccs2)CC1	2	0	-6	78	0	-1	nt	nt	nt	nt
CCc1ccc(NS(=O)(=O)c2ccc(C)c(C(=O)N3CCOCC3)c2)cc1	1	0	3	-5	15	0	nt	nt	nt	nt
CCOc1ccc(C(=O)/C=C/c2cc(OC)c(OC)c(OC)c2)cc1	-1	0	9	20	11	1	nt	nt	nt	nt
COc1ccc(-c2coc3cc(OC)cc(O)c3c2=O)cc1	-8	0	1	134	12	-7	nt	nt	nt	nt
CC1=NNC(=O)C(CC(=O)Nc2ccc(Cl)c(Cl)c2)C1 (centres undefined)	1	0	1	-14	18	1	nt	nt	nt	nt
C#CCOCCOCCOCCNc1nc(N2CCN(C(=O)[C@H](CCC(=O)O)n3cc([C@@H](N)CC(N)=O)nn3)CC2)nc(N2CCN(C(=O)[C@H](CCC(=O)O)n3cc([C@@H](N)CC(N)=O)nn3)CC2)n1	-1	0	1	-4	-13	0	nt	nt	nt	nt
COc1cccc(/C=C/C(=O)OCC(=O)NC2CC2)c1OC	1	0	6	-8	19	-1	nt	nt	nt	nt
COc1ccc(NC2CC(=O)N(c3cc([N+](=O)[O-])ccc3C)C2=O)cc1 (centres undefined)	1	1.1*	51	250	5	0	115	0	114	0
CC(C)(C)C1CCC(=NNC(=O)CC(=O)NCc2ccccc2)CC1 (centres undefined)	3	0	3	6	-7	0	nt	nt	nt	nt
COc1ccc(CNC(=O)CN2C(=O)COc3ccc(S(=O)(=O)N4CCC(C)CC4)cc32)cc1	2	0	nt	-6	5	-2	nt	nt	nt	nt
COc1ccc(CCNC(=O)C2=CCN(S(=O)(=O)c3ccc(F)cc3)CC2)cc1OC	2	0.4*	-5	60	9	0	117	0	108	0
O=C(c1ccccc1)N(Cc1ccc(F)cc1)Cc1nc2ccccc2c(=O)[nH]1	1	0	0	33	-4	0	nt	nt	nt	nt
COc1ccc(CCOC(=O)c2ccc(N)c([N+](=O)[O-])c2)cc1	-3	6.6*	1	3	-8	0	102	0	nt	0
C=CCn1cc(C(=O)N2CCN(CC)CC2)c(=O)c2cc(S(=O)(=O)N(CC)CC)ccc21	-1	0	0	-5	3	0	nt	nt	nt	nt
CCOC(=O)Cc1csc(NC(=O)CSc2nc(=O)[nH]c3c2CCC3)n1	0	0	-298	-11	-2	1	nt	nt	nt	nt
CC(C)(C)NC(=S)N/N=C\c1ccc(-c2ccc([N+](=O)[O-])cc2)o1	11	0	-3	-6	-244	-1	nt	nt	nt	nt
C=CC[C@@H](CC(=O)N(CCO)Cc1ccccc1)C(=O)N[C@H](COC(=O)[C@@H](CC=C)Cc1ccc(F)cc1)Cc1c[nH]c2ccccc12	1	162*	0	-10	13	-2	104	136*	112	135*
Cc1ccc(-n2c(-c3ccc(Br)cc3)c[n+]3c2CCc2ccc4cccnc4c2-3)cc1	-10	1.1*	6	19	19	0	107	0	+	0
SMILES	AHR activator	Efflux pump mplx	ALR inh	SUMO Mot1 rescue	VLA-4 inh	A1 inh	Yeast cmpd fluor	CaMdr1 efflux inh	Cdr2 pump inh	CaCdr1 efflux inh
O=C(NCc1ccc(/C=N\NC(=O)C(=O)Nc2ccccc2Br)o1)C(=O)Nc1ccccc1	2	0.7*	2	-26	2	11*	102	0	109	0
CC(Sc1nnnn1-c1ccccc1)C(=O)Nc1ccccc1-c1ccccc1 (centres undefined)	2	-1	-29	-11	2	1	nt	nt	nt	nt
O=C(Cn1cncn1)N/N=C/c1ccc(Cl)cc1	6	9.7*	-6	14	13	0	95	0	91	0
C=CC[C@H](CC(=O)N(CCO)Cc1ccccc1)C(=O)NC[C@H](OC(=O)[C@@H](CC=C)Cc1ccc(F)cc1)c1ccccc1	1	0	-2	-9	-4	0	nt	nt	nt	nt
Cc1cccc(NC(=O)/C(C#N)=C/c2cn(CC(=O)NCc3ccco3)c3ccccc23)c1C	-1	11*	-5	6	36	0	106	0	116	0
NC(=S)NNC(=O)[C@@H]1CCCC[C@@H]1C(=O)O	-2	15*	-1	1	16	1	101	0	104	0
CN1CCN(c2ccccc2NC(=O)c2ccc(-c3ccc(Cl)c(Cl)c3)o2)CC1	63*	8.1*	nt	225	-5	0	85	0	102	0
C[C@H](CO)N1C[C@H](C)[C@@H](CN(C)Cc2ccc(-c3ccccc3)cc2)Oc2c(NC(=O)Nc3ccc(C(F)(F)F)cc3)cccc2C1=O	22	0	3	-1	14	-1	92	0	112	0
CN(C)c1nc(Nn2cnnc2)nc(N(C)C)n1	0	0	3	3	-1	0	nt	nt	nt	nt
CCn1cc(C(=O)O)c(=O)c2cnc(N3CCN(C(=S)NC(=O)c4ccccc4)CC3)nc21	3	0.8*	6	870	2	1	93	0	98	0
Cc1cc2nc3s/c(=C/c4ccc(-c5ccccc5C(=O)O)o4)c(=O)n3c2cc1C	6	0.9*	67	12	-52	-2	133	0	142	0
